Active and inactive are the calls of the source.

Among the data in PubChem BioAssay are z-score and composite z-score values, retold here.

Test [1] can be described thus: optical density shifts of acrAB sulA E. coli – strain DRC41, OD650, 48 h, E. coli filamentation inducer project, primary screen (AID 1152).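 Note: E. coli MC1000 strain DRC41 lacking acrAB efflux pump and sulA.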 Conditions: higher = more signal, called active from +8 up or from −8 down.
Test [2] in a line: probe aLefty1 binding on compound microarray – biochemical, small-molecule microarray, 635/667 nm fluorescence, primary screen (AID 1153).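 Note: score merges spot fluorescence with signal-to-noise ratio from the scanned slide images.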 Conditions: higher = more signal.
The nature of test [3]: plasmodial surface anion channel blockers, osmotic lysis – cell-based, P. falciparum Indochina, OD700, 1 h, primary screen (AID 1154). Conditions: P. falciparum Indochina infected RBC osmotic lysis, higher = more signal, called active from +8 up or from −8 down.
Test [4] can be described thus: plasmodial surface anion channel blockers, osmotic lysis – cell-based, P. falciparum Indochina, OD700, 2 h, primary screen (AID 1155).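 Note: lysis reports solute entry through the parasite surface anion channel PSAC.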 Conditions: P. falciparum Indochina infected erythrocytes, higher = more signal, called active from +8 up or from −8 down.
Test [5] can be described thus: changes in parasitized red cell lysis, either direction – P. falciparum Indochina, OD700, 3 h, PSAC antagonist project, primary screen (AID 1156). Conditions: P. falciparum-infected erythrocytes, osmotic lysis, higher = more signal, called active from +8 up or from −8 down.
Test [6] can be described thus: plasmodial surface anion channel blockers, osmotic lysis – cell-based, P. falciparum Indochina, OD700, 18 h, primary screen (AID 1157). Conditions: P. falciparum Indochina infected erythrocytes, osmotic lysis OD700, 18 h; higher = more signal, called active from +8 up or from −8 down.
Test [7] can be described thus: S6 kinase pathway phospho-S6 level changes – cell-based, A549, cytoblot, luminescence, serum-stimulated, primary screen (AID 1158).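 Note: serum-stimulated A549 lung adenocarcinoma cells; signal is phosphorylated S6 detected by cytoblot immunostaining with HRP secondary.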 Conditions: 5 h, higher = more signal.
In test [8] the target is NADPH oxidase 2 (Homo sapiens) (UniProt P04839). In words: compounds shifting NOX2 Amplex Red fluorescence – cell-based, HEK293-NOX2, PMA-stimulated, NOX inhibitor project, primary screen (AID 1159). Note: test concentration not given here. Conditions: 45 min, higher = more signal, called active from +8 up or from −8 down.
NADPH oxidase 2 (Homo sapiens), sequence (P04839 whole entry, looked up): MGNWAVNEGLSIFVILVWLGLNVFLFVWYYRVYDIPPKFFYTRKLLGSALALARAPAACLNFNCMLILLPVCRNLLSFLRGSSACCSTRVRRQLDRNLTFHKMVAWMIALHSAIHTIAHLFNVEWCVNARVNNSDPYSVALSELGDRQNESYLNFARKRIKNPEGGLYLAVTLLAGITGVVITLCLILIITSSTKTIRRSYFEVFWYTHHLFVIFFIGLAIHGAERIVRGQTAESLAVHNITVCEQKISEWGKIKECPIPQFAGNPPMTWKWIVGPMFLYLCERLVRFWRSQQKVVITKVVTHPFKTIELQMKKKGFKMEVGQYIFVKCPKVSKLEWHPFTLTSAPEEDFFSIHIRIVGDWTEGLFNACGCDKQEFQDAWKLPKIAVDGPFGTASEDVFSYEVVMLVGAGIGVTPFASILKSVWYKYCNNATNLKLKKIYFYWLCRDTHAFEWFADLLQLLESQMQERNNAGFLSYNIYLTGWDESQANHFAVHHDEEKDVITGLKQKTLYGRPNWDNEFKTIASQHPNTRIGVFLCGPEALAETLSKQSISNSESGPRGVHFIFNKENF
The target in test [9] is NADPH oxidase 4 (Homo sapiens) (UniProt Q9NPH5). Briefly: compounds shifting NOX4 Amplex Red fluorescence – cell-based, HEK293-NOX4, tetracycline-induced, NOX inhibitor project, primary screen (AID 1160). Conditions: HEK293-NOX4, Amplex Red H2O2 fluorescence, 45 min; higher = more signal, called active from +8 up or from −8 down.
NADPH oxidase 4 (Homo sapiens), sequence (Q9NPH5 whole entry, looked up): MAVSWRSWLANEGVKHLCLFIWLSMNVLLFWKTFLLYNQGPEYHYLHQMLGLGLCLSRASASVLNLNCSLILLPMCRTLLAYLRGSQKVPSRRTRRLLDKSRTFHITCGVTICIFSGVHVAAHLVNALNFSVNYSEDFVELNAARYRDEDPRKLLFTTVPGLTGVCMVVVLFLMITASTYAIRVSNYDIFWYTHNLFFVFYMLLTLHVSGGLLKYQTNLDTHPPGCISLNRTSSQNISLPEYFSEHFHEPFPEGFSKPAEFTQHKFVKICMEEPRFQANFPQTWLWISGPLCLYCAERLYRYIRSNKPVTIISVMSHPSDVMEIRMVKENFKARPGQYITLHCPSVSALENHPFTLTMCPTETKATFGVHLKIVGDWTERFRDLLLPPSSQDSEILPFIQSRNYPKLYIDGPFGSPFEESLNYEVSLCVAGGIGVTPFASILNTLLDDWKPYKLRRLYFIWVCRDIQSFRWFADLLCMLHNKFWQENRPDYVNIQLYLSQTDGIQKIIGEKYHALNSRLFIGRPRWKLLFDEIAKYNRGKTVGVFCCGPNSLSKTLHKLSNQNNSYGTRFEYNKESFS
The target of test [10] is NADPH oxidase 5 (Homo sapiens) (UniProt Q96PH1). In words: compounds shifting NOX5 Amplex Red fluorescence – cell-based, HEK293-NOX5, NOX inhibitor project, primary screen (AID 1161). Conditions: HEK293-NOX5, ionomycin, 45 min, higher = more signal.
NADPH oxidase 5 (Homo sapiens), sequence (Q96PH1 whole entry, looked up): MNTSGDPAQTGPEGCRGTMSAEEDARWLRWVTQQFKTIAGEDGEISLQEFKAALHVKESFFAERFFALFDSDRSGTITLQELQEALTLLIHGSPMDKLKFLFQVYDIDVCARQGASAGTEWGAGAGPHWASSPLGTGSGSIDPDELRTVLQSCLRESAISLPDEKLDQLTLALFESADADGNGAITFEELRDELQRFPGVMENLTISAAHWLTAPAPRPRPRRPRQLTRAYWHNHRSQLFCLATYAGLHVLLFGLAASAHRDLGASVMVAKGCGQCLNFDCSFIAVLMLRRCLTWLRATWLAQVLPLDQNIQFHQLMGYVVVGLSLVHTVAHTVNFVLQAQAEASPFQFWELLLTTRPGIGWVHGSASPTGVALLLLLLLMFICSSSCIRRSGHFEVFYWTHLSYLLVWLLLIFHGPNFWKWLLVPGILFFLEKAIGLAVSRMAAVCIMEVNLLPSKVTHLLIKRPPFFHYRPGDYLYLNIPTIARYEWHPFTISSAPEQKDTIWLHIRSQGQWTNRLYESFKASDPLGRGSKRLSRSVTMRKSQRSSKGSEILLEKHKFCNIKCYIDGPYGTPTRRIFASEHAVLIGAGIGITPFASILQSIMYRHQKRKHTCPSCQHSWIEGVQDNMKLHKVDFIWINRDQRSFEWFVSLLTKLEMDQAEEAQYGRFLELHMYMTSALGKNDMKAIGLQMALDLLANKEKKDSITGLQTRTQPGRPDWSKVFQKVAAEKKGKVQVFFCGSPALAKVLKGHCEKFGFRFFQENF
Test [11] is described as follows: compound effects on lung adenocarcinoma cell viability – A549, calcein-AM fluorescence, 48 h, basal, profiling panel (AID 1162). Note: test concentration not given here. Conditions: higher = more signal.
Test [12] can be described thus: compound effects on differentiated 3T3-L1 adipocyte viability – cell-based, 3T3-L1 adipocytes, calcein-AM fluorescence, 48 h, basal, profiling panel (AID 1163). Note: test concentration not given here. Conditions: 3T3-L1 adipocytes viability, higher = more signal.
Test [13] is described as follows: compound effects on hepatocellular carcinoma cell viability – HepG2, calcein-AM fluorescence, 48 h, basal, profiling panel (AID 1164). Note: test concentration not given here. Conditions: higher = more signal.
Test [14] in a line: compound effects on multiple myeloma cell viability – MM1S, calcein-AM fluorescence, 48 h, basal, profiling panel (AID 1165). Note: test concentration not given here. Conditions: higher = more signal.
A short description of test [15]: calcein-AM signal in unstimulated myeloma cells – cell-based, calcein-AM fluorescence, 48 h, PK04 Diversity Set, profiling panel (AID 1166).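 Note: cells grown under basal conditions without added stimulus; test concentration not given here.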 Conditions: RPMI8226 myeloma viability, higher = more signal.
Test [16] can be described thus: JC-1 mitochondrial signal, unstimulated HepG2 cells – cell-based, JC-1 fluorescence, 24 h, 100 nL compound, profiling panel (AID 1167). Note: test concentration not given here. Conditions: HepG2 mitochondrial potential, higher = more signal.
Test [17] in a line: JC-1 mitochondrial signal, unstimulated adipocytes – cell-based, JC-1 fluorescence, 3T3-L1 adipocytes, 24 h, 100 nL compound, profiling panel (AID 1168). Note: test concentration not given here. Conditions: JC-1 mitochondrial fluorescence, higher = more signal, called active from +8 up or from −8 down.
Test [18] in a line: JC-1 mitochondrial signal, unstimulated myeloma cells – cell-based, JC-1 fluorescence, RPMI8226, 24 h, 100 nL compound, profiling panel (AID 1169). Note: test concentration not given here. Conditions: JC-1 mitochondrial potential fluorescence, higher = more signal.
The nature of test [19]: JC-1 mitochondrial signal, unstimulated MM1S myeloma – cell-based, JC-1 fluorescence, 24 h, 100 nL compound, profiling panel (AID 1170). Note: test concentration not given here. Conditions: MM1S mitochondrial potential, higher = more signal.
A short description of test [20]: resazurin metabolic signal in A549 cells – cell-based, resazurin fluorescence, 24 h, PK04 Diversity Set, profiling panel (AID 1171). Note: test concentration not given here. Conditions: A549 viability, higher = more signal, called active from +8 up or from −8 down.

As to `COC(=O)c1cccc([C@H]2OC(=CC(=O)OC(C)C)C[C@@H](c3cccc(C(=O)OC)c3)O2)c1`, the z-score in test [1] is -0.576 (inactive); in test [3], 18.5 (active); in test [4], 3.17 (inactive); in test [5] it was 0.487 (inactive); in [6] it was 0.683 (inactive); in [7] it was 0.0055. Moreover, the z-score is -0.679 (inactive) in test [8]; -1.6 (inactive) in test [9]; -2.04 in test [10]; -0.921 in [11]; 0.229 in test [12]; -0.248 in test [13]. Moreover, the z-score was -3.15 in [14]; -1.64 in test [15]; -0.571 in test [16]; -1.52 (inactive) in [17]; -1.08 in [18]; -2.76 in test [19]. In addition, the z-score in test [20] is -0.0417 (inactive). For the same compound, the composite z-score in test [2] came out at 0.635.

For the compound `C=CCC(OC(C)=O)[C@@H]1[C@@H](N(Cc2cccc3ccccc23)C(=O)c2ccc(-c3ccccc3)cc2)c2cc(OCCCO)ccc2N1C(=O)Cc1ccc2ccccc2c1` (stereo not given in full), the z-score in [1] was -0.662 (inactive); in test [3], 0.36 (inactive); in test [4], 0.35 (inactive); in test [5] it was -0.428 (inactive); in test [6] it was 0.309 (inactive); in test [7] it was -0.242. Moreover, the z-score was -1.49 (inactive) in [8]; 1.15 (inactive) in test [9]; 0.311 in test [10]; -0.217 in test [11]; 0.153 in test [12]; 0.581 in test [13]. For the same compound, the z-score in [14] was -1.54; in test [15] it was -0.729; in [16], 1.9; in test [17] it was -0.407 (inactive); in test [18], -0.342; in [19], 0.164. Besides, the z-score in test [20] is 0.706 (inactive). The composite z-score in [2] was -0.0164.

On to `O=C(NCC(O)CO)C1N=C(c2ccc(OCCCO)cc2)N(c2ccccc2)O1` (stereo not given), for which the z-score in test [1] is -0.0446 (inactive); in test [3], 13.5 (active); in test [4] it was 1.49 (inactive); in [5] it was 0.257 (inactive); in [6] it was 0.594 (inactive); in test [7] it was 0.0265. Besides, the z-score in test [8] was -1.68 (inactive); in test [9] it was -1.05 (inactive); in [10], -0.583; in test [11], -0.508; in [12], -0.293; in test [13], 0.285. Also, the z-score in [14] is 1.22; in test [15] it was -1.53; in [16], 0.499; in test [17] it was -0.761 (inactive); in [18], -0.877; in test [19] it was 0.571. Also, in [20], the z-score is -0.0914 (inactive). In addition, the composite z-score in [2] is -0.316.

`O=C(NCC(O)CO)[C@@]1(CCS(=O)(=O)c2ccccc2)N=C(c2ccc(OCCCO)cc2)O[C@H]1c1ccccc1` (stereo not given in full): the z-score was -0.295 (inactive) in test [1]; 25.6 (active) in test [3]; 19.1 (active) in test [4]; 2.38 (inactive) in [5]; 1.39 (inactive) in test [6]; 1.07 in test [7]. Further, the z-score in [8] is -0.356 (inactive); in test [9], 1.47 (inactive); in test [10], 1.33; in test [11], 0.433; in [12], 0.719; in [13] it was -0.4. Moreover, the z-score in [14] is -1; in [15] it was -2.47; in test [16] it was 0.956; in [17], -0.874 (inactive); in test [18] it was -0.694; in [19], -0.745. Besides, in [20], the z-score was -0.0521 (inactive). The same compound had a composite z-score in test [2] of 0.419.
